Measurements reported in the supplement of paper PMC10127200.
Structures can show the parent of a compound that is named as a salt.

What follows are molecules tested on OVCAR4 (assay: Euclidean distance of Cell Painting phenotypic profile (signed KS, 77 features) to DMSO centroid (dimensionless distance); 5 or 10 uM (library dependent); higher = stronger phenotypic change vs DMSO (phenoactivity)). Conditions: 48 h.
Outline: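 Library compounds were applied at 10 or 5 uM, depending on the library, with 0.1% DMSO final, for 48 h to five cancer lines and a healthy fibroblast line. After staining, cells were imaged confocally at 20X across 9 fields per well, and Harmony extracted 77 features, each scored as a signed Kolmogorov-Smirnov statistic against vehicle wells on the same plate. Phenoactivity is the Euclidean distance between each profile and the median vehicle profile, with profiles first plate-position corrected, correlation-weighted and averaged over replicates at the top dose.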

Row | Structure (SMILES) | Euclidean distance
1 | Nc1nc(N)c(N=O)c(OCC2CCCCC2)n1 | 1.38
2 | CN1CCN(c2ccc3nc(-c4c(N)c5c(F)cccc5[nH]c4=O)[nH]c3c2)CC1 [Dovitinib (TKI-258) Dilactic Acid] | 1.96
3 | Cc1cccc(Oc2cnc(=O)[nH]c2)c1 | 0.931
4 | CC(C)(C)CC(C)(C)c1ccc(OCCOCC[N+](C)(C)Cc2ccccc2)cc1 [Benzethonium Chloride] | 2.37
5 | O=C(NC1CCNCC1)c1n[nH]cc1NC(=O)c1c(Cl)cccc1Cl | 3.69
6 | CCCNCC(O)COc1ccccc1C(=O)CCc1ccccc1 (stereo unspecified) [Propafenone HCl] | 1.26
7 | CCCC(=O)Nc1ccc(OCC(O)CNC(C)C)c(C(C)=O)c1 (stereo unspecified) [Acebutolol HCl] | 1.34
8 | COC(=O)C1=CO[C@@H](O[C@@H]2O[C@H](CO)[C@@H](O)[C@H](O)[C@H]2O)[C@@H]2[C@@H](C)[C@@H](O)C[C@H]12 [Loganin] | 0.971
9 | NCCS [Cysteamine HCl] | 1.07
10 | Cc1nc(Nc2ncc(C(=O)Nc3c(C)cccc3Cl)s2)cc(N2CCN(CCO)CC2)n1 [Dasatinib Monohydrate] | 4.26
11 | N[C@@H]1CCCCN(c2c(F)cc3c(=O)c(C(=O)O)cn(C4CC4)c3c2Cl)C1 [Besifloxacin HCl] | 0.585
12 | N=C(N)NC(=O)c1nc(Cl)c(N)nc1N [Amiloride HCl dihydrate] | 1.28
13 | C[C@@H](Oc1ccc2[nH]nc(/C=C/c3cnn(CCO)c3)c2c1)c1c(Cl)cncc1Cl | 3.82
14 | Nc1ccc(S(=O)(=O)Nc2ccnn2-c2ccccc2)cc1 [Sulfaphenazole] | 1.26
15 | CC(C)CC(=O)Nc1n[nH]c2c1CN(C(=O)C1CCN(C)CC1)C2(C)C | 4.04
16 | O=C1NC(=O)C(=Cc2ccc(-c3ccc(F)cc3)o2)S1 (stereo in doubt) | 1.33
17 | Cn1c(=O)cc(N2CCC[C@@H](N)C2)n(Cc2cc(F)ccc2C#N)c1=O [Trelagliptin succinate] | 1.49
18 | CC[C@H]1OC(=O)C[C@@H](O)[C@H](C)[C@@H](O[C@@H]2O[C@H](C)[C@@H](O[C@H]3C[C@@](C)(O)[C@@H](O)[C@H](C)O3)[C@H](N(C)C)[C@H]2O)[C@@H](CC=O)C[C@@H](C)C(=O)/C=C/C(C)=C/[C@@H]1CO[C@@H]1O[C@H](C)[C@@H](O)[C@@H](OC)[C@H]1OC [Tylosin] | 0.917
19 | CN1C(N)=N[C@](C)(c2cc(NC(=O)c3ccc(F)cn3)ccc2F)CS1(=O)=O [Verubecestat (MK-8931)] | 0.924
20 | CC(=O)OCC(=O)[C@@]1(O)CC[C@H]2[C@@H]3CCC4=CC(=O)CC[C@]4(C)[C@H]3[C@@H](O)C[C@@]21C [Hydrocortisone acetate] | 1.41
21 | CC(C)(CO)[C@@H](O)C(=O)NCCC(=O)O [D-Pantothenic acid] | 1.11
22 | CC(C)Cn1cnc2c(N)nc3ccccc3c21 [Imiquimod] | 0.537
23 | CCOc1ccc2nc(S(N)(=O)=O)sc2c1 [Ethoxzolamide] | 0.937
24 | CCOC(=O)Nc1cc(-c2ccc(C)c(NS(C)(=O)=O)c2)nn2c(C)nnc12 [Bromosporine] | 2.35
25 | CCN1CCN(C(=O)N[C@@H](C(=O)N[C@@H]2C(=O)N3[C@@H]2SC(C)(C)[C@@H]3C(=O)O)c2ccccc2)C(=O)C1=O [Piperacillin Sodium] | 1.25
26 | CCCCCCCCCCC[C@@H](C[C@@H]1OC(=O)[C@H]1CCCCCC)OC(=O)[C@H](CC(C)C)NC=O [Orlistat] | 0.935
